Experimental data: PubChem BioAssay AID1159580 (chemical genetic matrix, 2015)
About 2,000 (36%) of roughly 5,500 compounds were called active. Roughly 18% stayed inconclusive and do not appear here. Cut-off read from the data, not from the text of the source: active = normalized growth mostly below about 0.91 (no sharp cut-off); inconclusive = no clear call, values can overlap the other calls; inactive = mostly above about 0.92. This is one part of the list.

Test: chemical genetic growth profiling, strain panel (AID 1159580);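 note: tested at 20 µM; growth read once vehicle control cultures reached saturation at 30 °C; 1 = growth at the plate median or of vehicle wells; lower values mean less growth of the strain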
Conditions: S. cerevisiae deletion strains, growth OD

Measured: normalized growth

O=C(Nc1ccc(OC(F)(F)F)cc1)Nc1cccc(C(=O)O)c1
inactive: locus YAL013W, strain DEP1, hits give low values 1.01 | locus YBR229C, strain ROT2, hits give low values 0.999 | locus YCL061C, strain MRC1, hits give low values 1.01 | locus YDL101C, strain DUN1, hits give low values 1.01 | locus YDL134C, strain PPH21, hits give low values 1.04 | locus YDR150W, strain NUM1, hits give low values 0.947 | locus YEL061C, strain CIN8, hits give low values 1.02 | locus YGR078C, strain PAC10, hits give low values 1 | locus YHR030C, strain SLT2, hits give low values 1.02 | locus YHR087W, strain rtc3, hits give low values 1.02 | locus YJL187C, strain SWE1, hits give low values 1.01 | locus YJR043C, strain POL32, hits give low values 0.974 | locus YJR075W, strain HOC1, hits give low values 1.01 | locus YLR039C, strain RIC1, hits give low values 0.995 | locus YLR058C, strain SHM2 (second series), hits give low values 1.01 | locus YLR085C, strain ARP6, hits give low values 1.07 | locus YLR262C, strain YPT6, hits give low values 0.981 | locus YML094W, strain GIM5, hits give low values 1.02 | locus YMR219W, strain ESC1, hits give low values 1 | locus YMR263W, strain SAP30, hits give low values 1.02 | locus YMR307W, strain GAS1, hits give low values 1.08 | locus YNL153C, strain GIM3, hits give low values 0.988 | locus YNL298W, strain CLA4 (second series), hits give low values 1 | locus YNL322C, strain KRE1, hits give low values 0.999 | locus YNR030W, strain Alg12, hits give low values 1.04 | locus YPL055C, strain LGE1, hits give low values 0.999 | locus YPL241C, strain CIN2, hits give low values 1.03 | locus YPR135W, strain CTF4, hits give low values 0.996
